Test results from the antibiotic and cytotoxicity screens of Wong et al. (2023).
Out of some 39,000 compounds screened, about 3,300 (8.5%) were called active. Many of the other results were omitted from the sample, so actives are more common in it than they were.

What follows are compounds tested on HepG2 (assay: cytotoxicity call (relative viability < 0.9)). Details: 10 µM.
For `O=C(O)c1ccc(O)cc1O`, the cytotoxicity call was “inactive”.
In the case of `O=C(C1=C[C@H](c2coc3ccccc3c2=O)C[C@H](OCCCCO)O1)N1CCOCCOCCOCCOCC1`, the cytotoxicity call is reported as “inactive”.
For `CCS(=O)(=O)N1Cc2cc(C(=O)NCCOC)nc(-c3cccc(-c4ccncc4)c3)c2[C@H]1CCO`, the cytotoxicity call was “inactive”.
In the case of `CC(C)CC#Cc1ccc2c(c1)O[C@H](CN(C)C(=O)C1CCOCC1)[C@H](C)CN([C@@H](C)CO)S2(=O)=O`, the cytotoxicity call is reported as “inactive”.
In the case of `CCOC(=O)C(CCc1ccccc1)NC1CCc2ccccc2N(CC(=O)O)C1=O.Cl` (stereo unspecified), the cytotoxicity call is reported as “inactive”.
For `C[C@@H]1CN([C@H](C)CO)C(=O)c2cc(NC(=O)CCC(F)(F)F)ccc2O[C@@H](C)CCCCO[C@@H]1CN(C)Cc1ccc(C(=O)O)cc1`, the cytotoxicity call was “inactive”.
In the case of `CC(=O)CC(c1ccccc1)c1c(O)c2ccccc2oc1=O` (stereo unspecified), the cytotoxicity call is reported as “active”.
In the case of `C=CC[C@H](CC(=O)N(CCO)Cc1ccccc1)C(=O)N[C@@H](COC(=O)[C@@H](CC=C)Cc1ccc(F)cc1)Cc1c[nH]c2ccccc12`, the cytotoxicity call is reported as “active”.
For `Cc1ccc(S(=O)(=O)Nc2cccc3c2O[C@@H](CN(C)S(=O)(=O)c2ccc(F)cc2)[C@H](C)CN([C@@H](C)CO)C3=O)cc1`, the cytotoxicity call was “inactive”.
For `C[C@H]1CN([C@@H](C)CO)S(=O)(=O)c2ccc(C#Cc3ccncc3)cc2O[C@@H]1CN(C)C(=O)c1ccncc1`, the cytotoxicity call was “active”.
For `C=CC(=O)Nc1ccc([C@@H](CCc2ccc(OC)c(OC)c2)OC(=O)[C@@H]2CCCCN2C(=O)C(=O)C(C)(C)CC)cc1`, the cytotoxicity call was “inactive”.
In the case of `CC(C)(C)OC(=O)Nc1cccc([C@@H]2CC(=O)N(C(=O)OCc3ccccc3)[C@@H]2C(=O)Nc2cccc3cccnc23)c1`, the cytotoxicity call is reported as “inactive”.
In the case of `O=C(C[C@H]1CC=CC[C@H](NC(=O)OCC2c3ccccc3-c3ccccc32)C(=O)OCCNC1=O)NCCO`, the cytotoxicity call is reported as “inactive”.
`C[C@@H]1CN([C@H](C)CO)C(=O)c2cccc(NC(=O)c3cnccn3)c2O[C@@H]1CN(C)C(=O)NC1CCCCC1` was tested, and the cytotoxicity call was “inactive”.
For `CC(=O)Oc1ccc(-c2cc(=O)c3c(OC(C)=O)cc(OC(C)=O)cc3o2)cc1`, the cytotoxicity call was “inactive”.
`C[C@@H]1CN([C@@H](C)CO)C(=O)Cc2cc(NC(=O)CCC(F)(F)F)ccc2O[C@H]1CN(C)Cc1ccc(C(F)(F)F)cc1` was tested, and the cytotoxicity call was “inactive”.
With `COc1ccc(S(=O)(=O)N2C[C@@H](O)COC[C@H]3O[C@@H](CC(=O)NCCN4CCCCC4)CC[C@@H]32)cc1` the cytotoxicity call was “inactive”.
With `COc1ccc(CN(C)C[C@@H]2OCCCC[C@@H](C)Oc3ccc(NC(=O)NC4CCCCC4)cc3C(=O)N([C@H](C)CO)C[C@@H]2C)cc1` the cytotoxicity call was “inactive”.
For `C[C@H]1CCCCO[C@H](CN(C)C(=O)C2CCCCC2)[C@@H](C)CN([C@@H](C)CO)C(=O)c2cc(NC(=O)NC3CCCCC3)ccc2O1`, the cytotoxicity call was “inactive”.
`O=C(N[C@H](c1ccc(Cl)cc1)c1cnccn1)C1CCN(Cc2ccc(Oc3ccccc3)cc2)CC1` was tested, and the cytotoxicity call was “active”.
With `CN([C@@H](Cc1ccc(OS(=O)(=O)c2cccc3cnccc23)cc1)C(=O)N1CCN(c2ccccc2)CC1)S(=O)(=O)c1cccc2cnccc12` the cytotoxicity call was “inactive”.
In the case of `C[C@@H]1CN([C@H](C)CO)C(=O)Cc2cc(NC(=O)Nc3cccc4ccccc34)ccc2O[C@@H]1CN(C)Cc1ccc(Oc2ccccc2)cc1`, the cytotoxicity call is reported as “active”.
`C[C@H](CO)N1C[C@H](C)[C@@H](CN(C)S(=O)(=O)c2cccs2)Oc2c(NC(=O)C3CCOCC3)cccc2C1=O` was tested, and the cytotoxicity call was “inactive”.
With `CC(C)N1CCN(c2ccc(OCC3COC(Cn4cncn4)(c4ccc(Cl)cc4Cl)O3)cc2)CC1` (stereo unspecified) the cytotoxicity call was “inactive”.
`COc1ccc(S(=O)(=O)N2C[C@@H](O)COC[C@H]3O[C@@H](CC(=O)NCc4ccc(Cl)c(Cl)c4)CC[C@@H]32)cc1` was tested, and the cytotoxicity call was “active”.
In the case of `C[C@@H]1CN([C@H](C)CO)C(=O)Cc2cc(NC(=O)CCC(F)(F)F)ccc2O[C@H]1CN(C)Cc1ccc(-c2ccccc2)cc1`, the cytotoxicity call is reported as “active”.
`C[C@H]1CN([C@@H](C)CO)C(=O)Cc2cc(NC(=O)Nc3cccc4ccccc34)ccc2O[C@@H]1CN(C)C(=O)NC1CCCCC1` was tested, and the cytotoxicity call was “inactive”.
With `C[C@@H]1CN([C@@H](C)CO)C(=O)c2cc(NC(=O)NC3CCCCC3)ccc2O[C@@H]1CN(C)Cc1ccc(Oc2ccccc2)cc1` the cytotoxicity call was “active”.
With `CCN1CCCC1CNC(=O)c1cc(S(N)(=O)=O)ccc1OC` (stereo unspecified) the cytotoxicity call was “inactive”.
For `CN(C)Cc1ccc(O)c(CN(C)C)n1`, the cytotoxicity call was “inactive”.
For `COc1ccc(S(=O)(=O)N(C)C[C@@H]2Oc3ccc(NC(=O)NC(C)C)cc3CC(=O)N([C@H](C)CO)C[C@H]2C)cc1`, the cytotoxicity call was “inactive”.
`C[C@H](CO)N1C[C@H](C)[C@@H](CN(C)S(C)(=O)=O)Oc2c(cccc2N(C)C)C1=O` was tested, and the cytotoxicity call was “inactive”.
`C[C@H](CO)N1C[C@H](C)[C@H](CN(C)Cc2ccc(Oc3ccccc3)cc2)Oc2ccc(NC(=O)Cc3cn(C)c4ccccc34)cc2C1=O` was tested, and the cytotoxicity call was “active”.
In the case of `Cc1noc(C)c1S(=O)(=O)Nc1cccc2c1O[C@@H](CN(C)S(=O)(=O)c1ccccc1)[C@@H](C)CN([C@@H](C)CO)C2=O`, the cytotoxicity call is reported as “inactive”.
In the case of `CC(=O)O[C@H]1CCS(=O)(=O)C1`, the cytotoxicity call is reported as “inactive”.
`C=CC1CN2CCC1CC2C(O)c1ccnc2ccc(OC)cc12.O=C(O)C(O)C(O)C(O)C(O)CO` (stereo unspecified) was tested, and the cytotoxicity call was “inactive”.
`C[C@@H]1CCCCO[C@@H](CN(C)CC2CCCCC2)[C@H](C)CN([C@H](C)CO)C(=O)c2cc(NC(=O)Nc3ccccc3)ccc2O1` was tested, and the cytotoxicity call was “active”.
For `CC1=CC(=O)C2=C(C)CCC3C(C)C(=O)OC3C12` (stereo unspecified), the cytotoxicity call was “inactive”.
In the case of `C[C@@H]1CCCCO[C@H](CN(C)C(=O)Nc2cccc3ccccc23)[C@@H](C)CN([C@@H](C)CO)C(=O)c2cc(NS(C)(=O)=O)ccc2O1`, the cytotoxicity call is reported as “inactive”.
In the case of `C[C@@H]1CN([C@@H](C)CO)C(=O)c2cccc(NC(=O)Nc3ccc(C(F)(F)F)cc3)c2O[C@@H]1CN(C)Cc1ccc(Oc2ccccc2)cc1`, the cytotoxicity call is reported as “active”.
